In PubChem BioAssay (NCI) one finds growth inhibition data, which are given here for 22 compounds.

Each structure is given as a SMILES string. Compounds without any hit were thinned out: in the full panel of roughly 79,000, 15% have a hit. Unmarked numbers belong to inactive results. Calls of active or inactive are those of the source. Rule as the data show it: active = growth inhibition above about 70%; inactive = the rest.

Assay [1] is described as follows: NCI Yeast Anticancer Drug Screen. Data for the rad50 strain (AID 155).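 Also: 0% = growth of vehicle-only cultures of the same strain.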 Particulars: S. cerevisiae rad50 strain growth inhibition; at 50.0 µM; active compounds read high. The procedure, abridged:
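Genetically altered yeast (DNA repair pathway); compound treatment; growth inhibition vs vehicle ctrl.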

Assay [2] can be described thus: NCI Yeast Anticancer Drug Screen. Data for the mec2-1 strain (AID 157). Particulars: S. cerevisiae mec2-1 strain, at 50.0 µM, active compounds read high. The procedure, abridged: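 Test agents were screened against the mec2-1 yeast strain, with defined DNA repair or cell cycle alteration. Growth was scored as inhibition against vehicle-only controls.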
The nature of assay [3]: NCI Yeast Anticancer Drug Screen. Data for the sgs1 mgt1 strain (AID 161).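 Also: 0% = growth of cultures given vehicle only.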 The following applies: S. cerevisiae sgs1 mgt1 strain, at 50.0 µM, active compounds read high. The essentials:
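Genetically altered yeast, compound exposure, growth inhibition relative to vehicle.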

Assay [4] in a line: NCI Yeast Anticancer Drug Screen. Data for the cln2 rad14 strain (AID 165).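 Also: 0% = growth equal to vehicle treated cultures.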 The following applies: S. cerevisiae cln2 rad14 strain, at 50.0 µM, active compounds read high. The essentials: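 Growth of compound-exposed yeast (cln2 rad14 genotype) measured and expressed as inhibition relative to vehicle.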
Assay [5] in a line: NCI Yeast Anticancer Drug Screen. Data for the bub3 strain (AID 167). Particulars: S. cerevisiae bub3 mutant strain, at 50.0 µM, active compounds read high. The essentials:
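Yeast carrying a defined mutation is treated with each compound, and growth is compared with that of vehicle-exposed cells to give inhibition.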

Assay [6] is described as follows: NCI Yeast Anticancer Drug Screen. Data for the mlh1 rad18 strain (AID 175). The following applies: S. cerevisiae mlh1 rad18 strain growth inhibition; at 50.0 µM; active compounds read high. The procedure, abridged: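 In this whole-cell yeast screen, a strain with altered DNA damage repair is challenged with compound, and its growth is measured against matched vehicle-treated controls.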

`COc1ccccc1NC(=O)/C(=C/C1CC(=O)NC1=S)C(C)=O` (configuration not stated): the growth inhibition was -18.6% in assay [1]; -9.4% in assay [2]; -18.6% in assay [3]; 15.5% in assay [4]; 12% in assay [5]; -7.4% in assay [6].

Consider `O=C1C=CC2C=CC1C=C2`, for which the growth inhibition in assay [1] is -1.55%; in assay [2] it was 14.8%; in assay [3], 23.2%; in assay [4] it was 1.15%; in assay [5], -7.7%; in assay [6] it was 11.7%.

On to `Nc1ccccc1C(=O)CC1OC(=O)c2ccccc21` (configuration not stated), for which the growth inhibition in assay [1] was 19.6%; in assay [2], 12.1%; in assay [3] it was 7.35%; in assay [4], 4%; in assay [5], 7.8%; in assay [6], -13.7%.

`O=S1(=O)CS(=O)(=O)OCCO1`: the growth inhibition in assay [1] is 26.2%; in assay [2], 6.8%; in assay [3], 14.7%; in assay [4], 31.9%; in assay [5], 10.7%; in assay [6] it was 16.8%.

`NC(CSCC(=O)O)C(=O)O` (configuration not stated): the growth inhibition in assay [1] is -19.8%; in assay [2] it was -3.85%; in assay [3], 1.15%; in assay [4], -20.6%; in assay [5] it was 16.1%; in assay [6], -5.9%.

As to `C=CCNC(=O)N(CCC)CCCC(NC(C)=O)C(=O)NCc1ccccc1` (configuration not stated), the growth inhibition in assay [1] was -9.75%; in assay [2], -27.5%; in assay [3], -14.8%; in assay [4], 10.4%; in assay [5] it was -17.1%; in assay [6], -9.7%.

Regarding `CCN(Cc1cc(Cl)cc(C)c1O)Cc1c(O)ccc2ccccc12`, the growth inhibition in assay [1] was 99.5% (active); in assay [2], 99.2% (active); in assay [3], 99.3% (active); in assay [4] it was 99.3% (active); in assay [5] it was 98.6% (active); in assay [6], 99.7% (active).

`CC1=C(C#N)C(=N)OC1(C)C1CC(=O)C=CC1=O` (configuration not stated): the growth inhibition in assay [1] was -11.5%; in assay [2], 27.4%; in assay [3] it was 7.9%; in assay [4] it was 20.5%; in assay [5], 4.55%; in assay [6], 4.6%.

Consider `COc1nc(Cl)cc2nc(Cl)cn12`, for which the growth inhibition in assay [1] was 3.4%; in assay [2], 9.35%; in assay [3], -3.65%; in assay [4], 9.55%; in assay [5], -11.8%; in assay [6], 2.55%.

Take `COC1=CC(=O)C(C)=CC1=O`: the growth inhibition is -2.1% in assay [1]; 2.65% in assay [2]; 3.5% in assay [3]; 7.35% in assay [4]; 16.3% in assay [5]; 7.5% in assay [6].

As for `CC(=O)CC(=O)NCCCN1CCCCCC1`, the growth inhibition in assay [1] was -1.1%; in assay [2], -20.1%; in assay [3] it was -9.45%; in assay [4], -1.05%; in assay [5] it was -11.2%; in assay [6], -4.35%.

As to `Cc1cc(-c2ccccc2)nc(Nc2nc3ccccc3o2)n1`, the growth inhibition in assay [1] was 9.2%; in assay [2] it was 1.1%; in assay [3], 10.6%; in assay [4], 6.35%; in assay [5] it was -9.45%; in assay [6], -2.3%.

Take `O=C(O)C(Br)C(Br)C(=O)Nc1cccc(Cl)c1` (configuration not stated): the growth inhibition in assay [1] was 0.5%; in assay [2] it was -47.2%; in assay [3], 21.2%; in assay [4], -27.8%; in assay [5] it was 5.75%; in assay [6], 20.2%.

For `CC(=O)Oc1cc(Cl)c(Cl)cc1Cl`, the growth inhibition was 19.9% in assay [1]; 29.9% in assay [2]; -5.65% in assay [3]; -30.4% in assay [4]; -16.4% in assay [5]; -2.1% in assay [6].

As to `CCCCCCCCCC(=O)OCC1OC(n2cc(F)c(=O)[nH]c2=O)C(N)C(OC(=O)CCCCCCCCC)C1O` (configuration not stated), the growth inhibition in assay [1] is 42.8%; in assay [2], 5.6%; in assay [3], 17.1%; in assay [4], 57.6%; in assay [5] it was 8.85%; in assay [6] it was 8.15%.

For the compound `CC(=O)Nc1ccccc1Sc1ccccc1`, the growth inhibition in assay [1] was -6.5%; in assay [2] it was -17.1%; in assay [3], 4.35%; in assay [4] it was 15.1%; in assay [5], 4.6%; in assay [6], -20.9%.

On to `Cc1nc2scc(C)c2c(=S)[nH]1`, for which the growth inhibition in assay [1] is -0.85%; in assay [2] it was 1.5%; in assay [3] it was 6.75%; in assay [4] it was -38.9%; in assay [5] it was -11.8%; in assay [6], -2.45%.

Regarding `COc1ccc2c(c1)Sc1c(Cl)c3c(c(Cl)c1=N2)Sc1cc(OC)ccc1N=3`, the growth inhibition in assay [1] is 19.5%; in assay [2], -4.75%; in assay [3] it was 0.7%; in assay [4], 21.7%; in assay [5], -2.2%; in assay [6], 13.9%.

`COCCCNC(=O)C1=C(C)NC(C)=C(C(=O)NCCCOC)C1`: the growth inhibition in assay [1] is -49%; in assay [2] it was -64.2%; in assay [3] it was -10.7%; in assay [4], 3.6%; in assay [5], -11.2%; in assay [6], -50.6%.

Consider `CC(C)=NC(C(=O)O)C(C)(C)S` (configuration not stated), for which the growth inhibition is -17.6% in assay [1]; -15.2% in assay [2]; -18.1% in assay [3]; -12.3% in assay [4]; -62% in assay [5]; -17.1% in assay [6].

For the compound `NC(=O)Nc1nc(-c2ccccc2)no1`, the growth inhibition is -16.7% in assay [1]; 7.15% in assay [2]; -17% in assay [3]; -50.6% in assay [4]; -6.75% in assay [5]; -16.1% in assay [6].

Consider `COc1ccc2c(c1)c1cc(OC)ccc1n2CCCCOc1ccc(-c2c3ccccc3c(-c3ccc(OCCCCn4c5ccc(OC)cc5c5cc(OC)ccc54)cc3)c3ccccc23)cc1`, for which the growth inhibition in assay [1] was 29.1%; in assay [2] it was 1.85%; in assay [3], -1.1%; in assay [4] it was 23.9%; in assay [5], 7.9%; in assay [6], 29.6%.
